EP2 modulator: modulates human prostaglandin E2 receptor EP2 signaling; P43116; EP2-expressing cells, cAMP HTRF FRET, PGE2 co-stimulation; induction, % at 25 µM; 260,000 tested, 0.83% active; AID 940;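 active = compounds whose cAMP rise, as percent of the full-agonist control response, exceeds 60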;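 note: rat C6 glioma line stably carrying human EP2 under a CMV promoter; the protocol text gives 20 µM as final concentration; 100% = response of wells given 1 µM PGE2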
EP2 antag: EP2 receptor (human) inhibition; 260,000 tested, 0.52% active; C6 glioma cells expressing human EP2, cAMP TR-FRET; cells stimulated with saturating PGE2; inhibition, % at 25 µM;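 active = percent inhibition above 40 after rounding to a whole number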;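 note: rat C6 glioma host cells with rolipram phosphodiesterase inhibitor present; the protocol text gives 20 µM as final concentration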
Hck-Nef inh: blocks Nef-activated human Hck kinase; Recombinant Hck-YEEI plus Nef, Z-Lyte FRET kinase assay; 220,000 tested, 0.68% active; P08631; inhibition, % at 20 µM; AID 463187;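 active = Hck-Nef kinase inhibition above about 50%, limit read from the data; inactive = inhibition below that limit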;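 note: 0% = DMSO with Hck plus Nef and 100% = Hck alone without Nef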
Target sequence (P08631 whole entry, looked up): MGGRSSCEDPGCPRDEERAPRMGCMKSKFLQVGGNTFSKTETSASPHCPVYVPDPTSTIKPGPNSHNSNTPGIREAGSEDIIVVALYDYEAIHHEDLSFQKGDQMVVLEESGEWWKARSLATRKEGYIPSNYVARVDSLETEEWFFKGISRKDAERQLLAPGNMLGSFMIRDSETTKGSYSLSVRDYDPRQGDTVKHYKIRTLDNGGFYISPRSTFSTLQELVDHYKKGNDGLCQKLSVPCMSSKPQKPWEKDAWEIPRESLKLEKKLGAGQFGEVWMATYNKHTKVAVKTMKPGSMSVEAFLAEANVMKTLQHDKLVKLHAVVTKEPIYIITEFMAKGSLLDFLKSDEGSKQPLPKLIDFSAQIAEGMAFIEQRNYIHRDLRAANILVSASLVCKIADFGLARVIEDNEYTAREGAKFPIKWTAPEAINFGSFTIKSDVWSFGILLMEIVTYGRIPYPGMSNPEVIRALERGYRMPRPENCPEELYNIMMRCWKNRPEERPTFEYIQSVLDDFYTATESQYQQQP
p97 inhibitor: inhibitors of human p97 ATPase | P55072 | AID 1481 | recombinant p97 ATPase, Kinase-Glo ATP luminescence, 3 h | 220,000 tested, 0.42% active | inhibition, % at 8 µM; in the data active = inhibition above about 15%;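 note: 0% = DMSO vehicle and 100% = wells lacking enzyme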
Arbovirus anti: arbovirus infection inhibition | arbovirus infection cell-based antiviral screen | inhibition, % at 10 µM | 200,000 tested, 0.37% active | AID 1251; in the data active = inhibition above about 30%
EP2 cAMP induct: EP2 receptor cAMP induction, counter-screens negative. shares compounds with EP2 modulator. 1,300 tested, 47% active. C6 glioma EP2 cells, cAMP HTRF induction; plus low (about EC15) PGE2 agonist. calls only at 20 µM (by protocol);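 active = cAMP induction above 50% in the main assay while under 30% in all four parallel counter assays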;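 note: rat C6 glioma cells stably expressing human EP2 receptor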
* = called active by the depositor; i = inactive; x = no result shown; + = active, no number. Compounds with a hit are over-represented: about 2.4% of the library has one in this group of screens.

SMILES | EP2 modulator | EP2 antag | Hck-Nef inh | p97 inhibitor | Arbovirus anti | EP2 cAMP induct
CCC(c1nnnn1C(C)(C)C)N(Cc1ccc(OC)cc1)Cc1cc2cc(C)ccc2[nH]c1=O (stereo unspecified) | 58 | 14 | x | x | x | x
Nc1c(C(=O)NCc2ccccc2)c2nc3ccccc3nc2n1CCCN1CCOCC1 | 77* | 4 | 40 | -4 | -31 | i
CCOC(=O)C(C)Sc1nc(-c2ccccc2)nc2ccccc12 (stereo unspecified) | 87* | 3 | 21 | -1 | 10 | +
O=c1c2ccccc2nc(/C=C/c2ccccc2)n1CCc1ccccc1 | 80* | 7 | 4 | 1 | -2 | +
O=C1CCC(C(=O)OCC(=O)N2N=C3/C(=C/c4ccccc4)CCCC3C2c2ccccc2)N1 (stereo unspecified) | 78* | 6 | -14 | -10 | 8 | +
CC1CCN(c2nc(-c3ccncc3)nc3ccccc23)CC1 | 79* | 12 | 2 | 2 | -7 | i
CC1=C/C(=C(/c2ccc(O)c(C)c2)c2ccccc2C(=O)O)C=CC1=O | 51 | 5 | x | x | x | i
O=C1CCCC(=O)N1c1ccc(Oc2ccc3ccccc3c2)cc1 | -52 | 8 | x | x | x | x
C/C=C(\C)c1nnc(NC(=O)OCC)s1 | 90* | 11 | 0 | 3 | 1 | i
COc1ccc(-c2nn3c(-c4ccccc4)nnc3s2)cc1 | 81* | 4 | 4 | -2 | -19 | +
Cc1cc(=O)oc2c3c(ccc12)OC/C3=N/N | 9 | 7 | 16 | 12 | x | x
COc1ccc(CC(=O)Nc2ccc(OC)nc2)cc1 | 26 | 4 | -10 | 6 | 2 | x
C#CCSc1nc(-c2ccccc2)cc(C(F)(F)F)c1C#N | -2 | 6 | -1 | -6 | -2 | x
CCc1nnc(NC(=O)C2COc3ccccc3O2)s1 (stereo unspecified) | 14 | 13 | -2 | 5 | 5 | x
CCSc1ncnc2sc3c(c12)CCC3 | 73* | 12 | -1 | 6 | 5 | +
CC(C)(C)c1ccc(CN2N=Nc3ccccc3S2(=O)=O)cc1 | -30 | 22 | 0 | 5 | -36 | x
CCOC(=O)c1c(C)[nH]c(C=O)c1Cc1cccc(Cl)c1 | 69* | 7 | 2 | -1 | -17 | i
N#C/C(=C\c1cccs1)c1nc2ccccc2[nH]1 | -61 | 8 | -4 | 7 | 0 | x
CCSc1ccccc1C(=O)n1nnc2ccccc21 | 68* | 4 | -2 | 1 | 3 | i
C=CCSc1nc2ccccc2c(=O)n1Cc1ccccc1 | 72* | 10 | 21 | 1 | 1 | +
N#C/C(=C(/O)c1ccc([N+](=O)[O-])o1)c1nc2ccccc2[nH]1 | -43 | 17 | 40 | 6 | x | x
Cc1ccc(C(=O)Nc2ccccc2OC(F)F)cc1 | 8 | 7 | 8 | 2 | -3 | x
COC(=O)C(C)Sc1ncnc2c1nnn2-c1ccc(F)cc1 (stereo unspecified) | 56 | -2 | 1 | 7 | -3 | i
Cc1cc(Oc2ccccc2)nc(NCc2ccccc2)n1 | 66* | 11 | -1 | -8 | -9 | +
Cc1ccc2nc(SCC(=O)c3c(C)[nH]c4ccccc34)[nH]c2c1 | -24 | 2 | 5 | 5 | -3 | x
SMILES | EP2 modulator | EP2 antag | Hck-Nef inh | p97 inhibitor | Arbovirus anti | EP2 cAMP induct
Cc1nn(C)c(C)c1-c1cc(C(=O)NC2CCCOC2)[nH]n1 (stereo unspecified) | -51 | 10 | x | x | x | x
O=C(COc1ccc(Cl)cc1)N(Cc1ccccc1)c1ccccn1 | 37 | 7 | 0 | -2 | -3 | x
COCCn1c(SCC(N)=O)nnc1-c1ccccc1 | -1 | 18 | x | x | x | x
Cc1nc2c3cc(F)ccc3n(Cc3ccccc3)c2s1 | 72* | 2 | 0 | -9 | -11 | +
CC(C)(C)c1ccc(NS(=O)(=O)c2ccc(N)cc2)cc1 | -33 | 13 | 1 | -4 | x | x
Cc1nc(N)sc1-c1csc(NCc2ccccc2)n1 | -19 | 3 | 0 | -2 | -12 | x
c1ccc(CNc2nc(-c3cccs3)nc3ccccc23)cc1 | 7 | 13 | 1 | 5 | -5 | x

Screening results (PubChem)
